The values below come from the supplement of paper PMC8728848.

What all share (test): glycan array binding signal (z-score within array); higher = stronger binding
Holding throughout (settings): glycan notation: IUPAC condensed, linker removed

Assay [1] has as its system Gal(b1-3)GalNAc(b1-4)Gal(b1-4)Glc. The gist of the method: (§1)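 Arrays were curated from the Consortium for Functional Glycomics database, 3228 in total, and kept only where the protein sequence was available. Binding is expressed as a within-array Z-score. This score was averaged across arrays of the same protein sequence at different concentrations or buffers and across linkers, and negative values can be read as non-binding.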

The subject of assay [2] is Gal(b1-3)GlcNAc(a1-6)Gal(b1-4)GlcNAc. Put shortly: as §1
Assay [3] concerns Gal(b1-3)GlcNAc(b1-3)Gal(b1-4)GlcNAc(b1-2)[Gal(b1-3)GlcNAc(b1-3)Gal(b1-4)GlcNAc(b1-6)]Man(a1-6)[Gal(b1-3)GlcNAc(b1-3)Gal(b1-4)GlcNAc(b1-2)Man(a1-3)]Man(b1-4)GlcNAc(b1-4)[Fuc(a1-6)]GlcNAc. Put shortly: as §1
The next assay concerns Gal(b1-3)Gal. Put shortly: as §1
Assay [4] has as its system Gal(b1-3)GlcNAc(b1-3)Gal(b1-4)GlcNAc. The gist of the method: as §1
The test system of assay [5] is Gal(b1-3)GlcNAc(b1-2)Man(a1-3)[Gal(b1-3)GlcNAc(b1-2)Man(a1-6)]Man(b1-4)GlcNAc(b1-4)GlcNAc. Put shortly:
as §1

Assay [6] has as its system Gal(b1-3)GlcNAc(b1-2)Man(a1-3)[Gal(b1-3)GlcNAc(b1-2)Man(a1-6)]Man(b1-4)GlcNAc(b1-4)[Fuc(a1-6)]GlcNAc. Put shortly: as §1
The test system of assay [7] is Gal(b1-3)GalNAc(b1-4)[Neu5Ac(a2-3)]Gal(b1-4)Glc. Put shortly:
as §1

The test system of assay [8] is Gal(b1-3)GlcNAc(b1-2)Man(a1-3)[GlcNAc(b1-4)][Gal(b1-3)GlcNAc(b1-2)Man(a1-6)]Man(b1-4)GlcNAc(b1-4)GlcNAc. Put shortly: as §1
Assay [9] concerns Gal(b1-3)GlcNAc(b1-3)Gal(b1-4)GlcNAc(b1-6)[Gal(b1-3)GlcNAc(b1-3)]Gal(b1-4)Glc. Put shortly: as §1

The entries come from a sample that favours the strongest signals as a whole.

Avaren (Actinomycete K97), sequence (chain, as listed by the source): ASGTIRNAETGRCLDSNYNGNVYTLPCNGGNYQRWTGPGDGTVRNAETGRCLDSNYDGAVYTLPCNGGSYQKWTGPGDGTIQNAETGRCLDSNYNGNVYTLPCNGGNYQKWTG
Regenerating Gene IV (Homo sapiens), Q9BYZ8, sequence (Q9BYZ8 whole entry, looked up): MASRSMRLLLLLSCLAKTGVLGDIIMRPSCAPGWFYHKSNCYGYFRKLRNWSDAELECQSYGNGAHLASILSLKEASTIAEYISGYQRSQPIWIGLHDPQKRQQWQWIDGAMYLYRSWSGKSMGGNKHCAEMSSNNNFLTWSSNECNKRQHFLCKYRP
6RG (Lolium perenne), sequence (chain, as listed by the source): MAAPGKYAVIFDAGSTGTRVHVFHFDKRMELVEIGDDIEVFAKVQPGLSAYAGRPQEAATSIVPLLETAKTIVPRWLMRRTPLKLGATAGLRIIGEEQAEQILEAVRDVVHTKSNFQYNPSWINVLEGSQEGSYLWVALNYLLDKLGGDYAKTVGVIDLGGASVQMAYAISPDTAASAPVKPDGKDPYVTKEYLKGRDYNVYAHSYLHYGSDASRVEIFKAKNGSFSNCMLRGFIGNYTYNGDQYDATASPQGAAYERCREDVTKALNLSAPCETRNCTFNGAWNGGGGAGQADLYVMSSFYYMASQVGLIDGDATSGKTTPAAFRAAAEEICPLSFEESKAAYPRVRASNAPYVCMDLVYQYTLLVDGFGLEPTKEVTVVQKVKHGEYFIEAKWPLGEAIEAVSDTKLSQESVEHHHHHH
PILRb (Mus musculus), Q2YSF2, sequence (Q2YSF2 entry or part of it): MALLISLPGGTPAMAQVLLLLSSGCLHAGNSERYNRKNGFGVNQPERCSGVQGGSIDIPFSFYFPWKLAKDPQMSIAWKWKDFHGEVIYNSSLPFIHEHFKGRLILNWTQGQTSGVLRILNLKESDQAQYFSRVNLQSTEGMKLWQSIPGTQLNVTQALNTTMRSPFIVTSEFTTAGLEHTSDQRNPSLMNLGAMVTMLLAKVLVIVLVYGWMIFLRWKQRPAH
PILRa (Mus musculus), Q2YSF3, sequence (Q2YSF3 entry or part of it): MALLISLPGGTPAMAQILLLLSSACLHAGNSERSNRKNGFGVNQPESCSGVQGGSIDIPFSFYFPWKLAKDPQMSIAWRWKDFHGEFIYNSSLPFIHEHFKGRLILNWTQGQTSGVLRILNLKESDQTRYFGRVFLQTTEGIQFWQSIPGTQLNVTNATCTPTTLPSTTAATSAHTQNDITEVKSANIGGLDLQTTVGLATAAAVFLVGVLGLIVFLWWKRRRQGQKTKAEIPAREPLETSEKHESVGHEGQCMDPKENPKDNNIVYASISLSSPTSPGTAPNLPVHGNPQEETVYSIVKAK
CHI3L1 (Homo sapiens), P36222, sequence (P36222 whole entry): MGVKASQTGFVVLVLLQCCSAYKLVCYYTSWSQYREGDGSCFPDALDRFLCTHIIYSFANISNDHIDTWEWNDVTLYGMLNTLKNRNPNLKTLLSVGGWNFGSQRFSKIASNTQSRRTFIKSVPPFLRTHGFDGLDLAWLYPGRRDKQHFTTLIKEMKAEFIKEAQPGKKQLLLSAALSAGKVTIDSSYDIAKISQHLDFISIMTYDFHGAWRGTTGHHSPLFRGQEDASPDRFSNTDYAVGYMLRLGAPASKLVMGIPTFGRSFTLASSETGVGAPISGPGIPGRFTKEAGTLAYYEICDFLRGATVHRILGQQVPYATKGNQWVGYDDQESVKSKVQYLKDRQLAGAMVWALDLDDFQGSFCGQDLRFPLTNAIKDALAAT
Neurocan (Homo sapiens), O14594, sequence (O14594 other isoform, or with tags, fused parts or gaps): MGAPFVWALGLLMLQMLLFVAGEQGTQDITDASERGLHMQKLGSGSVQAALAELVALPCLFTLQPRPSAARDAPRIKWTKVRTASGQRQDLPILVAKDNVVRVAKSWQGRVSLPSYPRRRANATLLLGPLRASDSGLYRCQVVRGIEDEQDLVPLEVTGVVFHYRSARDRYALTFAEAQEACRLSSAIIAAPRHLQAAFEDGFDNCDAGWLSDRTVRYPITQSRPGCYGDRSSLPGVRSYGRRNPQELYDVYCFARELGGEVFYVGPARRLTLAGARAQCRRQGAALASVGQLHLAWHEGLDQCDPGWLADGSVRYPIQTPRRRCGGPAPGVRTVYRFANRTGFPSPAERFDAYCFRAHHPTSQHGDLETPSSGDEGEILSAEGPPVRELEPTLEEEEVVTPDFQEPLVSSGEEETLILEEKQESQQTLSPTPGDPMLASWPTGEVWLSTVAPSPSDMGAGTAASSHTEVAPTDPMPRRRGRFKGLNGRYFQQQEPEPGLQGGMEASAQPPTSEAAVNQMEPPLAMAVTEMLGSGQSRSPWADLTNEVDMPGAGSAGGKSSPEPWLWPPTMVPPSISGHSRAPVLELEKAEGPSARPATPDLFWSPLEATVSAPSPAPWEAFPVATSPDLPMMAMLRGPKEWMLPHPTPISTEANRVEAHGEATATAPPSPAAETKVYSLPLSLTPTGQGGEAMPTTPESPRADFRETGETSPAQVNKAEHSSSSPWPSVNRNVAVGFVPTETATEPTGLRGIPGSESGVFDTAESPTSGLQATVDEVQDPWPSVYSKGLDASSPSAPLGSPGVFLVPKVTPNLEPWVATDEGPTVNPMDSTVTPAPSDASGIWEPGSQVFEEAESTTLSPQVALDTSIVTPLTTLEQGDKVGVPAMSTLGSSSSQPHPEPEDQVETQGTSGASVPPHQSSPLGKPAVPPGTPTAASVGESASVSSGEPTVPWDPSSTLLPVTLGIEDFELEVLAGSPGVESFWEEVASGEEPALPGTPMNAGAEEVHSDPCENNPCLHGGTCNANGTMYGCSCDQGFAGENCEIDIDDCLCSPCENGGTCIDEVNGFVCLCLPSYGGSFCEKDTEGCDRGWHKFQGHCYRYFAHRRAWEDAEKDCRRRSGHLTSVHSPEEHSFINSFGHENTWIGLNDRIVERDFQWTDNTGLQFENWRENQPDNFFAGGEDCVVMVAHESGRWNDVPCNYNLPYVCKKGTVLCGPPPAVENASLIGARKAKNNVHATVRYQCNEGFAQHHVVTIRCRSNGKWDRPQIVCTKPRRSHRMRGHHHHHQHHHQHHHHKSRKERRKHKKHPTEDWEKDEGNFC
C3b (Homo sapiens), P01024, sequence (P01024 23-667): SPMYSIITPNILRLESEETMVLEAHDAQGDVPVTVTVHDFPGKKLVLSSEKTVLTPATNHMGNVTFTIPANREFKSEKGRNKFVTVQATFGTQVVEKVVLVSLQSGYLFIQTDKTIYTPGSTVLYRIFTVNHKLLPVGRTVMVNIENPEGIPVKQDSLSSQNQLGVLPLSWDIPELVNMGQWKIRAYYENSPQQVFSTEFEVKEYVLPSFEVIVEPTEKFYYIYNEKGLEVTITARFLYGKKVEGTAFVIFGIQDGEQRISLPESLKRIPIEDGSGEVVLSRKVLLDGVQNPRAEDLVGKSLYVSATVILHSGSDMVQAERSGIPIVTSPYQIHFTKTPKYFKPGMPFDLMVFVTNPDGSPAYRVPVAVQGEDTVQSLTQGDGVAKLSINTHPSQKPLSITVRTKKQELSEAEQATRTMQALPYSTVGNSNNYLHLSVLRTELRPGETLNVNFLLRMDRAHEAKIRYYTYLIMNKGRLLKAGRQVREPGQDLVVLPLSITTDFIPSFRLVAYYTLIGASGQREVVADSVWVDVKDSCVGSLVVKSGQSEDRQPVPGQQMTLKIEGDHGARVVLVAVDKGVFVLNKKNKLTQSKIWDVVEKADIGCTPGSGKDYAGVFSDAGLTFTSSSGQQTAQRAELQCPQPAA
wLAT-1A (Homo sapiens), Q01650, sequence (Q01650 whole entry): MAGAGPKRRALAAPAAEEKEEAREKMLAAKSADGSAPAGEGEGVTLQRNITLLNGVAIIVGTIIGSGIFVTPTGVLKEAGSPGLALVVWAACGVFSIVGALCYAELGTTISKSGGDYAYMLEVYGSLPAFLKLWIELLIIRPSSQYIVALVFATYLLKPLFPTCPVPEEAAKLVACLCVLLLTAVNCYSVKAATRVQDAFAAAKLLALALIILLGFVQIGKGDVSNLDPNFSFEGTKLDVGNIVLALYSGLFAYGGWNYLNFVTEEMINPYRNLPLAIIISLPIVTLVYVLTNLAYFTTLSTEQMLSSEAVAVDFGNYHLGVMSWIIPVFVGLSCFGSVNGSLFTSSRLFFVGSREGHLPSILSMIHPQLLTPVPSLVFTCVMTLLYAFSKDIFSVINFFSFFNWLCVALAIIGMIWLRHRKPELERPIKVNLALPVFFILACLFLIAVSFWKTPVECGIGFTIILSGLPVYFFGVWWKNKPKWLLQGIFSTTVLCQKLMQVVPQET

Consider 6RG (Lolium perenne), for which, in assay [1], the “glycan array binding signal (z-score)” value is 0.249.

As for Siglec-8 (Homo sapiens), Q9NYZ4, the “glycan array binding signal (z-score)” value in assay [2] is -0.162; in assay [3], 0.166.

Regarding “Regenerating Gene IV (Homo sapiens), Q9BYZ8”, the “glycan array binding signal (z-score)” value was -0.546 in the assay with Gal(b1-3)Gal and -0.615 in assay [4].

PILRb (Mus musculus), Q2YSF2: the “glycan array binding signal (z-score)” value in [5] stood at 0.611.

Turning to Avaren (Actinomycete K97), the “glycan array binding signal (z-score)” value was -0.081 in assay [6] and 1.97 in assay [3].

On to Neurocan (Homo sapiens), O14594, for which the “glycan array binding signal (z-score)” value in assay [2] is -0.985.

Turning to HARE (Homo sapiens), Q8WWQ8, the “glycan array binding signal (z-score)” value with Gal(b1-3)Gal came out at 2.26.

In the case of C3b (Homo sapiens), P01024, the “glycan array binding signal (z-score)” value in assay [1] was -0.644.

For MpAFP RI GFP (Marinomonas primoryensis), the figures for the “glycan array binding signal (z-score)” value in assay [7] and in [8] were -0.54 and 1.37, respectively.

For CHI3L1 (Homo sapiens), P36222, the “glycan array binding signal (z-score)” value in [8] was determined as 0.123.

Regarding wLAT-1A (Homo sapiens), Q01650, in assay [7], the “glycan array binding signal (z-score)” value was -0.218.

As for PILRa (Mus musculus), Q2YSF3, the “glycan array binding signal (z-score)” value in assay [9] is -0.146.
